# Measurements as given in PubChem BioAssay (NCI).
# About 83,000 compounds went through this panel and 20% of them were active in at least one assay; those are over-represented in the sample as a whole.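 Plates (96-well) were seeded with cells, treated with compound at one concentration, and incubated for 48 hours before percent growth was determined.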 Active and inactive are the calls of the source. How the source made its calls: active means growth percent below 10; inactive means the rest.
# Test system: A549/ATCC NSCLC
# Assay: NCI-60 one-dose screen, 48 h (100 = growth as untreated, 0 = no growth, -100 = all killed)
# Settings: 10 µM unless noted
row,Compound,growth
1,O=C(Nc1cccc(Cl)c1)Oc1c(Br)c(Br)c(Br)c(Br)c1Br,73.7% (inactive)
2,CN1CCN(Cc2ccc(NC(=O)c3cncc(C#Cc4cnccc4C(F)(F)F)c3)cc2C(F)(F)F)CC1,94% (inactive)
3,CN(C)Cc1c(-c2ccccc2)[nH]c2ccccc12,80.3% (inactive)
4,CCN(CC)CCCC(Nc1c2ccc(Cl)cc2nc2ccc(OC)cc12)c1ccc(Cl)cc1 (stereo unspecified),-42.5% (active)
5,O=C(CNCCO)Nc1ccc2ncnc(Nc3ccc(OCc4cccc(F)c4)c(Cl)c3)c2c1,71.6% (inactive)
6,CSc1nnc2c(=O)n(C)c(=O)n(C)c2n1,104% (inactive)
7,C=CCn1c(SCC(=O)Nc2ccc(C(=O)/C=C/c3cc(OC)c(OC)c(OC)c3)cc2)nnc1-c1cc(-c2ccc(S(C)(=O)=O)cc2)nc2ccccc12,99.4% (inactive)
8,CCNC(=O)c1[nH]cc(-c2ccc(OC)cc2)c1-c1cc(OC)cc(OC)c1,91.3% (inactive)
9,COc1ccc(/C=N/C2=C(C#N)C(c3ccccc3[N+](=O)[O-])c3ccc4ccccc4c3O2)cc1 (stereo unspecified),99.8% (inactive)
10,COc1ccc(-c2nc(N/N=C/c3cccc(O)c3)nc(N3CCOCC3)c2C#N)cc1,81.7% (inactive)
11,Cc1ccccc1-c1cc(Cc2ccc(F)cc2)c(=O)[nH]n1,33.4% (inactive)
12,COC(=O)Nc1ccc(NC(=O)OC)cc1,69.7% (inactive)
13,O=C1Nc2ccccc2/C1=N/c1nc(-c2ccc(Cl)cc2)cs1,49.4% (inactive)
14,Clc1ccc(N2N=C(c3cccc(Nc4ccncc4)c3)CC2c2ccc(Br)cc2)cc1 (stereo unspecified),16.7% (inactive)
15,O=C(OCc1nc2nc(Cl)nc(N3CCOCC3)c2[nH]1)n1ccnc1,48.4% (inactive)
16,Cn1c(COC(=O)NCCN2CCOCC2)nc2c(N3CCOCC3)nc(-c3ccccc3)nc21,30.7% (inactive)
17,O=C1c2cccnc2C(=O)c2nc3cc(N4CCN(C5CC5)CC4)ccc3nc21,-53.3% (active)
18,CCCCCN1C=C/C(=C\C(=O)N(C)c2cccc3ccccc23)c2ccccc21,102% (inactive)
19,COc1cc2nc(-c3ccc(C#N)cc3)[nH]c(=O)c2cc1OC,15.5% (inactive)

row,Compound,growth
1,CN1CCN(c2cnc(C(=O)Nc3cc(F)cc4cccnc34)cn2)CC1,92.4% (inactive)
2,CC(=O)OCC(=O)C1(O)C(C)CC2C3C=C(C)C4=Cc5c(cnn5-c5ccccc5)CC4(C)C3C(O)CC21C (stereo unspecified),24.5% (inactive)
3,CCCCCCN(C)Cc1ccc(OCCOc2ccc(CN(C)CCCCCC)cc2)cc1,44% (inactive)
4,CCCCCCCCCCCCCCCCCCOc1ccccc1N,25.5% (inactive)
5,COc1cc(-c2nc3occn3c2-c2ccnc(NCCNS(=O)(=O)c3ccc(Cl)cc3)n2)ccc1F,82% (inactive)
6,Cc1nc2sc(C(=O)Nc3ccccc3)c(N)c2cc1C(=O)c1ccc(C(F)(F)F)cc1,42.8% (inactive)
7,S=c1[nH]cccc1-c1nnc2n1Nc1nc3ccc(Cl)cc3cc1CS2,107% (inactive)
8,CC(C)Cc1ccc(C(C)C(=O)NCc2c[nH]c3ccc(Cl)cc23)cc1 (stereo unspecified),89% (inactive)
9,Cc1c([N+](=O)[O-])cc(C(C)(C)C)cc1[N+](=O)[O-],81.8% (inactive)
10,O=C(Nc1nc2ccc(C(=O)N3CCN(c4ccc(Cl)c(Cl)c4)CC3)cc2s1)c1ccc(NCCc2ccccc2)c([N+](=O)[O-])c1,97.9% (inactive)
11,CS(=O)(=O)c1ccc(-c2cc3c(oc2=O)-c2ccccc2OC3O)cc1 (stereo unspecified),104% (inactive)
12,Cc1n[nH]c(C)c1-c1c(C)n[nH]c1C,11.9% (inactive)
13,CCCOc1nc(SCCC)nc2c1cnn2-c1ccccc1,100% (inactive)
14,Fc1ccccc1CSc1ncnc2nc[nH]c12,104% (inactive)
15,Nc1c(Cl)cc([N+](=O)[O-])cc1Br,99.6% (inactive)
16,NC(=O)CN1CCN(c2ccccc2Cl)CC1,111% (inactive)
17,C=C(C)[C@H]1CC/C(C)=C/CC[C@]2(C)O[C@H]2CC/C(COC(=O)[C@@H](OC(C)=O)[C@H](NC(=O)c2ccccc2)c2ccccc2)=C\[C@@H]1O,87.3% (inactive)
18,C(=C\c1n(Cc2ccc3ccccc3c2)c(-c2ccccc2)c(-c2ccccc2)[n+]1Cc1ccc2ccccc2c1)/c1ccccc1,-62.4% (active)
19,Nc1c(C(=O)Nc2cccc3ccncc23)sc2nc3c(cc12)C(=O)CCC3,38.6% (inactive)

# Test system: 786-0 renal
# Assay: as above
# Settings: 10 µM unless noted
row,Compound,growth
1,O=C(Nc1cccc(Cl)c1)Oc1c(Br)c(Br)c(Br)c(Br)c1Br,93.8% (inactive)
2,CN1CCN(Cc2ccc(NC(=O)c3cncc(C#Cc4cnccc4C(F)(F)F)c3)cc2C(F)(F)F)CC1,89.7% (inactive)
3,CN(C)Cc1c(-c2ccccc2)[nH]c2ccccc12,90% (inactive)
4,CCN(CC)CCCC(Nc1c2ccc(Cl)cc2nc2ccc(OC)cc12)c1ccc(Cl)cc1 (stereo unspecified),-84% (active)
5,O=C(CNCCO)Nc1ccc2ncnc(Nc3ccc(OCc4cccc(F)c4)c(Cl)c3)c2c1,69.6% (inactive)
6,CSc1nnc2c(=O)n(C)c(=O)n(C)c2n1,116% (inactive)
7,C=CCn1c(SCC(=O)Nc2ccc(C(=O)/C=C/c3cc(OC)c(OC)c(OC)c3)cc2)nnc1-c1cc(-c2ccc(S(C)(=O)=O)cc2)nc2ccccc12,93.6% (inactive)
8,CCNC(=O)c1[nH]cc(-c2ccc(OC)cc2)c1-c1cc(OC)cc(OC)c1,95.6% (inactive)
9,COc1ccc(/C=N/C2=C(C#N)C(c3ccccc3[N+](=O)[O-])c3ccc4ccccc4c3O2)cc1 (stereo unspecified),101% (inactive)
10,COc1ccc(-c2nc(N/N=C/c3cccc(O)c3)nc(N3CCOCC3)c2C#N)cc1,44.1% (inactive)
11,Cc1ccccc1-c1cc(Cc2ccc(F)cc2)c(=O)[nH]n1,111% (inactive)
12,COC(=O)Nc1ccc(NC(=O)OC)cc1,93.3% (inactive)
13,O=C1Nc2ccccc2/C1=N/c1nc(-c2ccc(Cl)cc2)cs1,75.6% (inactive)
14,Clc1ccc(N2N=C(c3cccc(Nc4ccncc4)c3)CC2c2ccc(Br)cc2)cc1 (stereo unspecified),105% (inactive)
15,O=C(OCc1nc2nc(Cl)nc(N3CCOCC3)c2[nH]1)n1ccnc1,-81.4% (active)
16,Cn1c(COC(=O)NCCN2CCOCC2)nc2c(N3CCOCC3)nc(-c3ccccc3)nc21,-83.9% (active)
17,O=C1c2cccnc2C(=O)c2nc3cc(N4CCN(C5CC5)CC4)ccc3nc21,28.1% (inactive)
18,CCCCCN1C=C/C(=C\C(=O)N(C)c2cccc3ccccc23)c2ccccc21,96.8% (inactive)
19,COc1cc2nc(-c3ccc(C#N)cc3)[nH]c(=O)c2cc1OC,61.3% (inactive)

row,Compound,growth
1,CN1CCN(c2cnc(C(=O)Nc3cc(F)cc4cccnc34)cn2)CC1,56% (inactive)
2,CC(=O)OCC(=O)C1(O)C(C)CC2C3C=C(C)C4=Cc5c(cnn5-c5ccccc5)CC4(C)C3C(O)CC21C (stereo unspecified),-39.2% (active)
3,CCCCCCN(C)Cc1ccc(OCCOc2ccc(CN(C)CCCCCC)cc2)cc1,-72.6% (active)
4,CCCCCCCCCCCCCCCCCCOc1ccccc1N,25% (inactive)
5,COc1cc(-c2nc3occn3c2-c2ccnc(NCCNS(=O)(=O)c3ccc(Cl)cc3)n2)ccc1F,84.9% (inactive)
6,Cc1nc2sc(C(=O)Nc3ccccc3)c(N)c2cc1C(=O)c1ccc(C(F)(F)F)cc1,95.3% (inactive)
7,S=c1[nH]cccc1-c1nnc2n1Nc1nc3ccc(Cl)cc3cc1CS2,98.8% (inactive)
8,CC(C)Cc1ccc(C(C)C(=O)NCc2c[nH]c3ccc(Cl)cc23)cc1 (stereo unspecified),95.8% (inactive)
9,Cc1c([N+](=O)[O-])cc(C(C)(C)C)cc1[N+](=O)[O-],104% (inactive)
10,O=C(Nc1nc2ccc(C(=O)N3CCN(c4ccc(Cl)c(Cl)c4)CC3)cc2s1)c1ccc(NCCc2ccccc2)c([N+](=O)[O-])c1,107% (inactive)
11,CS(=O)(=O)c1ccc(-c2cc3c(oc2=O)-c2ccccc2OC3O)cc1 (stereo unspecified),88.7% (inactive)
12,Cc1n[nH]c(C)c1-c1c(C)n[nH]c1C,6.23% (active)
13,CCCOc1nc(SCCC)nc2c1cnn2-c1ccccc1,105% (inactive)
14,Fc1ccccc1CSc1ncnc2nc[nH]c12,106% (inactive)
15,Nc1c(Cl)cc([N+](=O)[O-])cc1Br,87.8% (inactive)
16,NC(=O)CN1CCN(c2ccccc2Cl)CC1,91.6% (inactive)
17,C=C(C)[C@H]1CC/C(C)=C/CC[C@]2(C)O[C@H]2CC/C(COC(=O)[C@@H](OC(C)=O)[C@H](NC(=O)c2ccccc2)c2ccccc2)=C\[C@@H]1O,85.1% (inactive)
18,C(=C\c1n(Cc2ccc3ccccc3c2)c(-c2ccccc2)c(-c2ccccc2)[n+]1Cc1ccc2ccccc2c1)/c1ccccc1,-78.2% (active)
19,Nc1c(C(=O)Nc2cccc3ccncc23)sc2nc3c(cc12)C(=O)CCC3,44.5% (inactive)
